Consider 13 compounds from ChEMBL document CHEMBL4513146, “CO-ADD screening of Karazin Kharkiv National University (Ukraine) compounds”.

The test system of one assay is Staphylococcus aureus. To be noted: Concentration 32 ug.mL-1;; ASSAY_TEST Inhibition of Bacterial Growth; detection method Absorption (OD600); MEDIA CAMHB; plate type 384well; NBS; CORNING #3640; time 18 hr.
The test system of the next assay is Escherichia coli. To be noted: Concentration 32 ug.mL-1;; ASSAY_TEST Inhibition of Bacterial Growth; detection method Absorption (OD600); MEDIA CAMHB; plate type 384well; NBS; CORNING #3640; time 18 hr.

Results with a measured potency or affinity are listed apart.

For `CC(C)c1nnc2c(=O)n(CC(=O)Nc3ccc(F)cc3F)c3ccccc3n12`, the Inhibition with Staphylococcus aureus turned out to be 12.23%; in the assay with Escherichia coli, 2.42%.

In the case of `COc1cccc(CN(c2ccc(F)cc2)S(=O)(=O)c2ccc3nnc(C)n3c2)c1`, the figures for the Inhibition in the assay on Staphylococcus aureus and in the assay with Escherichia coli were -1.25% and -6.02%, respectively.

Turning to `Cc1ccc(-n2ccn3c(SCC(=O)Nc4ccc5c(c4)OCCO5)nnc3c2=O)cc1C`, the Inhibition in the assay on Staphylococcus aureus is reported as 6.11%; with Escherichia coli, -5.98%.

`Cc1ccc(C)c(CN(c2ccc(F)c(F)c2)S(=O)(=O)c2cccn3cnnc23)c1`: the Inhibition came to 5.14% in the assay on Staphylococcus aureus and 0.2% with Escherichia coli.

For the compound `COc1ccc(N2CCN(C(=O)Cn3nc4c(Oc5cccc(C)c5C)nccn4c3=O)CC2)cc1`, the results for the Inhibition in the assay on Staphylococcus aureus and in the assay with Escherichia coli were 7.43% and -1.11%, respectively.

Turning to `COc1cc(NC(=O)C(C)Sc2nnc3c(=O)n(-c4cccc(OC)c4)ccn23)cc(OC)c1` (stereo unspecified), the Inhibition is listed as -2.41% with Staphylococcus aureus and -14.15% in the assay with Escherichia coli.

As for `Cc1cc2nn(CC(=O)Nc3ccc(Cl)cc3)c(=O)n2c(Nc2ccc(F)c(C)c2)n1`, the values for the Inhibition with Staphylococcus aureus and with Escherichia coli were 4.83% and -2.12%, respectively.

Take `COC(=O)c1cccc(NC(=O)Cn2nc3c(SCc4ccc(Cl)cc4)nccn3c2=O)c1`: the values for the Inhibition in the assay on Staphylococcus aureus and in the assay on Escherichia coli were 6.19% and -8.47%, respectively.

Regarding `COc1ccc(NC(=O)Cn2nc3c4cc(-c5ccc(C)cc5)nn4ccn3c2=O)cc1Cl`, the Inhibition is given as -6.7% in the assay with Staphylococcus aureus and -3.03% with Escherichia coli.

For `Cc1ccc(NC(=O)CSc2nc3ccccc3n3c(C)nnc23)cc1C`, the Inhibition in the assay with Staphylococcus aureus is given as -20.91%; with Escherichia coli it was -12.4%.

Consider `CCCCOc1ccc(-c2cc3c4nnc(SCC(=O)Nc5c(C)cccc5C)n4ccn3n2)cc1`, for which the Inhibition was -7.16% with Staphylococcus aureus and -10.46% in the assay with Escherichia coli.

Regarding `O=C(Cn1nc2c(Oc3ccccc3)nccn2c1=O)Nc1cc(F)ccc1F`, the Inhibition in the assay with Staphylococcus aureus is on record as -5.96%; in the assay with Escherichia coli it was -11.57%.

Take `O=C(CSc1nnc2c3cc(-c4ccc(F)cc4)nn3ccn12)NCc1ccccc1`: the results for the Inhibition with Staphylococcus aureus and in the assay on Escherichia coli were -2.17% and -6.24%, respectively.
